# Screens from PubChem.
# TDP1 cell noCPT = qHTS for Inhibitors of human tyrosyl-DNA phosphodiesterase 1 (TDP1): qHTS in cells in absence of CPT; DT40 Tdp1-/- hTDP1 cells, no CPT, ATP luminescence, 48 h; Potency, µM (highest dose often 46.2 µM), usual class: inhibitors; 420,000 compounds, 15% hits; note: nearly all actives have a fitted effect of over 55% in size
#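 Chicken DT40 Tdp1-/- cells complemented with human TDP1, screened without camptothecin (DMSO vehicle only), 400 cells/well. Compounds pin-transferred, cells incubated at 37 °C for at least 48 hr. Growth read as ATP-dependent luminescence (CellTiter-Glo, 30 min at RT).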
# VP16 counter = counter-screen for ROR gamma inhibitors: Gal4-VP16 reporter. Drosophila S2 Gal4-VP16 UAS-luciferase, luminescence, 20 h. Potency, µM (titrated, usually from 53.6 µM), actives largely listed as inhibitors. 310,000 compounds, 3.5% hits. AID 2546;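 note: Gal4-VP16 expression switched on by copper sulfate through the metallothionein promoter; nearly all actives have a fitted effect of over 50% in size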
# RORg inh = blocks mouse ROR gamma transcriptional activity; P51450; Drosophila S2 Gal4-RORgamma UAS-luciferase reporter, 20 h; Potency, µM (doses to about 53.6 µM), most hits filed as inhibitors; 310,000 compounds, 5.4% hits; AID 2551; note: nearly all actives have a fitted effect of over 60% in size
# Target sequence (P51450 whole entry, looked up, the tested form may be a part): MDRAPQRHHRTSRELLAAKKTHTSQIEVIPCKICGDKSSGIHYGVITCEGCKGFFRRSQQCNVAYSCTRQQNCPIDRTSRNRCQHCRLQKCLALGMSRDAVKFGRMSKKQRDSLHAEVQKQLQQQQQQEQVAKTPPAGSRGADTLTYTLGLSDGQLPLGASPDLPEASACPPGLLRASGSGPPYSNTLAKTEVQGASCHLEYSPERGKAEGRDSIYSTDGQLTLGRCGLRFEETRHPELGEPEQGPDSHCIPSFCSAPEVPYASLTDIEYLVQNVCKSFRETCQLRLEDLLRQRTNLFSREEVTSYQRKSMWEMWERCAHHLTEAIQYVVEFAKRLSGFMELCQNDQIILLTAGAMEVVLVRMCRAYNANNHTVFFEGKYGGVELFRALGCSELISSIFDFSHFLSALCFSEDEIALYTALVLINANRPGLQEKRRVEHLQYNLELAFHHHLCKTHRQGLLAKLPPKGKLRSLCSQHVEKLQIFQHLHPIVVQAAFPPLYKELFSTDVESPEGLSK
#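 Drosophila Schneider cells stably carrying a metallothionein-driven Gal4 DBD–ROR gamma fusion and a UAS-Photinus luciferase reporter were exposed to compound for 1 hr, then induced with copper sulfate (700 uM final) for 20 hr at ambient temperature before luminescence reading.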
# TDP1 inh = TDP1 (human) enzyme inhibition; Q9NUW8; recombinant TDP1, AlphaScreen DNA substrate cleavage; Potency, µM (highest dose often 130 µM), actives largely listed as inhibitors; 350,000 compounds, 0.28% hits; note: nearly all actives have a fitted effect of over 40% in size
#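 Recombinant E. coli-expressed Tdp1 (1 nM) preincubated with compound 15 min at RT, then 5'-biotin/3'-phosphotyrosine-FITC DNA substrate (15 nM) added for 5 min. AlphaScreen beads (10 ug/ml) added, 10 min RT; tyrosine-FITC cleavage read as signal loss.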
# TDP1 cell CPT = DT40-hTDP1 cell growth loss with CPT. chicken DT40 Tdp1-/-;hTDP1 cells + 20 nM CPT, ATP luminescence, 48 h. Potency, µM (series often up to 46.2 µM), usual class: inhibitors. 420,000 compounds, 12% hits. AID 686979; note: nearly all actives have a fitted effect of over 55% in size
#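 Chicken DT40 Tdp1-/- cells complemented with human TDP1, 400 cells/well, exposed to compounds plus 20 nM camptothecin for at least 48 h at 37 C; viability read as ATP content by CellTiter-Glo luminescence.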
# A number is an active result; n = inactive; u = inconclusive; x = no result given; [ ] = remark or other dose. Only some compounds are listed: those with a hit (about 19% of all), similar ones and a draw of the others. Calls come from the whole dose curve; as a rule, active = well fitted curve in the direction sought with a large enough effect; inconclusive = small, poorly fitted or top-dose-only effect, or another doubt; inactive = no such curve, though single readings can be large; an effect the other way counts as inactive or inconclusive.
SMILES,TDP1 cell noCPT,VP16 counter,RORg inh,TDP1 inh,TDP1 cell CPT
Cc1ccc(/C=C/c2onc(C)c2S(=O)(=O)N2CCC(C(=O)N3CCN(c4ccccc4F)CC3)CC2)cc1,2.59µM,x,x,n,20.6µM
CNS(=O)(=O)c1cc(-c2nnc(Nc3ccc(NC(C)=O)cc3)c3ccccc23)ccc1C,18µM,n,n,x,16µM
CCOCCCNC(=O)/C(C#N)=C/c1cc(C)c(O)c(C)c1,23µM,n,n,n,u
CCOC(=O)c1cc(-c2ccccc2)n(CCCC(=O)Nc2ccc(C(C)C)cc2)c1C,21µM,x,x,n,u
CC1CCCC(NC(=O)COC(=O)c2cccc(NS(=O)(=O)/C=C/c3ccccc3)c2)C1C (stereo not given),u,n,n[10 µM],n,u
CCN(CC)C(=O)C1CCCN(c2ncnc3c2cnn3-c2ccc(Cl)cc2)C1 (stereo not given),18µM,n,n,x,u
Cc1ccc(-c2ccc(/C=N\NC(=O)c3cc4c(ccc5ccccc54)o3)o2)cc1[N+](=O)[O-],9.2µM,n,n,n,10µM
Cc1ccc(OC(F)F)c(NC(=O)Nc2cccc(C(F)(F)F)c2)c1,u,6.3µM,5µM,n,13µM
CCOC(=O)CSc1nnc(-c2ccccc2OC)o1,n,n,n,n,n
C#CCNC(=O)C1=C[C@H](c2cn(C(C)=O)c3ccccc23)C[C@H](OCc2ccc(CO)cc2)O1,16µM,n,u,n,18µM
COc1ccc(NC(=O)C2CCN(c3nc4ccccc4nc3C(F)(F)F)CC2)cc1,n,x,x,n,n
O=C(c1cc2ccccc2oc1=O)N(c1ccc(Cl)cc1)C1C=CS(=O)(=O)C1 (stereo not given),u,n,n,n,16.4µM
O=C1C=C(N2CCOCC2)c2cccc3cccc1c23,15µM,x,x,x,n
Cc1ccc(OCCNCC(O)COc2ccccc2)cc1 (stereo not given),n,n,n,x,n
CCOc1ccc(-n2nc3cc(C)c(NC(=O)c4cc(OCC)c(OCC)c(OCC)c4)cc3n2)cc1,n,x,x,x,n
COc1ccc(-c2[nH]c(-c3ccc(O)cc3)nc2-c2ccccc2)cc1,u,x,x,n,15µM
CC(=O)N1CCN(S(=O)(=O)c2cccc(C(=O)NC3CCCC(C)C3C)c2)CC1 (stereo not given),u,x,x,x,n
CCOC(=O)C(=O)c1csc(NC(=O)COc2ccc(N(C)S(=O)(=O)c3ccc(F)cc3)cc2)n1,n,n,n,n,n
CSc1cccc(NC(=O)C2CCN(C(=O)c3ccccc3C)CC2)c1,21µM,n,n,n,18µM
CCOc1cccc(-c2nnc3n2N=C(c2cc(OC)ccc2OC)CS3)c1,8.2µM,n,u,n,u
Cc1cccc(-c2nc(C#N)c(N3CCC(C)CC3)o2)c1,n,n,n,x,n
CC(C)N(C(=O)c1ccccc1-c1ccccc1)C(C)C,18µM,n,n,n,u
Cc1ccc(CNC(=O)c2cc(-c3ccccc3C)nn2CC2CC(c3cccnc3)=NO2)cc1 (stereo not given),20.6µM,x,x,n,u
Cc1cccc(NC(=O)c2ccc(F)c(S(=O)(=O)N3CCC4(CC3)OCCO4)c2)c1,u,n,u,n,u
COc1c(C)cc(Br)cc1C(=O)NC(=S)NCc1ccco1,u,u,11.2µM,n,n
SMILES,TDP1 cell noCPT,VP16 counter,RORg inh,TDP1 inh,TDP1 cell CPT
N#C/C(=C\c1ccc(-c2ccc(S(=O)(=O)N3CCOCC3)cc2)o1)C(=O)NC1CC1,21µM,n,n,n,12µM
Cc1cc(NC(=O)COC(=O)C(C)Oc2ccc(Cl)cc2Cl)no1 (stereo not given),n,n,n,x,n
CCOC(=O)c1[nH]c(C)c(C(=O)OCC(=O)N(Cc2ccccc2)C(C)C)c1C,14.6µM,x,x,n,u
CN(C)S(=O)(=O)c1ccc(N2CCCC2)c(C(=O)N2CCN(S(=O)(=O)c3ccc(F)cc3)CC2)c1,n,x,x,n,n
CC(C)CCNC(=O)C(c1cccnc1)N(Cc1ccccc1)C(=O)Cn1nnc2ccccc21 (stereo not given),n,x,x,x,n
CCNC(=O)C1(C)CCN(C(=O)C(c2ccccc2)c2ccccc2)C1 (stereo not given),n,x,x,x,n
CCCc1ccc(-c2cc(C(=O)N/N=C/c3ccc([N+](=O)[O-])o3)c3ccccc3n2)cc1,8.2µM,8.91µM,7.08µM,n,16.4µM
CCCCNC(=S)Nc1ccc(F)cc1,n,u,13µM,n,n
COc1ccc(CNC(=O)c2cc(Nc3ccccc3C)nc3ccccc23)cc1,u,x,x,n,u
C#CCNC(=O)C1=C[C@H](c2coc3ccccc3c2=O)[C@@H](CCCO)[C@H](OCC)O1,n,n,n,n,n
c1cc2c(cc1Cn1cnnn1)OCO2,n,n,n,n,n
Cn1c(=O)cc(SCC(=O)NCCCN2CCOCC2)c2ccccc21,n,n,n,n,n
Cc1cnc(NC(=O)CSc2ccccc2)s1,n,u,u,n,u
Cc1ccc(OCC(COCc2ccccc2)NC(C)C)cc1 (stereo not given),18µM,x,x,x,u
O=C(Cn1c(-c2ccccc2)c[n+]2ccsc12)c1ccc([N+](=O)[O-])cc1,23.1µM,u,n,n,23.1µM
CCOC(=O)C1CCCN(c2nc3ccccc3nc2C(C#N)C(=O)NCc2ccccc2)C1 (stereo not given),9.2µM,n[0.365 µM],n,n,u
CCc1cc[n+](C2=C([O-])c3ccccc3C(=O)/C2=N\S(=O)(=O)c2cccs2)cc1,5.2µM,16µM,3.5µM,n,2.3µM
Cc1nc(-c2ccc(NC(=O)C(C)(C)C)cc2)c(-c2ccccc2)o1,16µM,n,n,x,u
CCCNC(=O)C1(C)CCCN(C(=O)c2cccc(Cl)c2)C1 (stereo not given),n,x,x,x,n
COc1ccc(C(C)NC(=S)NC2CCCC2)cc1OC (stereo not given),n,u,u,n,n
COc1ccccc1CCN1CCCC(CN(C)CC(C)(C)CO)C1 (stereo not given),n,n,n[1.91 µM],x,n
O=C(CCCl)N1CCN(c2nc(-c3ccccc3)cs2)CC1,16µM,n,u,n,u
CCOC(=O)Cc1csc(NC(=O)c2cc(C)c(C)s2)n1,23µM,x,x,n,u
O=C(CSC1=NCCS1)NC1CCCC1,n,n,n,n,n
C=CCOc1ccc(/C=C/C(=O)OCC(=O)N2CCN(S(=O)(=O)c3ccc(C)cc3C)CC2)cc1,7.3µM,x,x,x,u
SMILES,TDP1 cell noCPT,VP16 counter,RORg inh,TDP1 inh,TDP1 cell CPT
Clc1ccc2nc(CN3CCCc4ccccc43)cn2c1,18µM,u,u,n,13µM
CC(C)Oc1ccc(C(=O)NC2CCN(Cc3ccccc3)CC2)cc1,u,n,n,x,n
COc1cccc(-c2nn(-c3ccc(C)cc3)cc2C(=O)N(C)CC(=O)Nc2cccc(F)c2)c1,u,x,x,n,18µM
COc1cc2c(cc1OC)C(C)N(C(=O)c1cc3c(=O)oc4ccc(C)cc4c3s1)CC2 (stereo not given),14.6µM,n,10µM,n,13µM
CCc1ccc(/C=N/NC(=O)c2cc(C3CC3)nc3ccc(Br)cc23)s1,4.6µM,1.6µM,2.2µM,n,2.6µM
COc1ccc(/C=C(/C#N)C(=O)Nc2cccc(C)c2C)cc1C(=O)O,n,n,n,n,n
